AmpC inh detg: AmpC beta-lactamase inhibition with detergent present | P00811 | AmpC hydrolysis of nitrocefin, absorbance 480 nm, 0.01% Triton | Potency, µM (highest dose often 114 µM), usual class: inhibitors | actives 0.041% (n = 370,000); also: nearly all actives have a fitted effect of over 25% in size
Target sequence (P00811 whole entry, looked up): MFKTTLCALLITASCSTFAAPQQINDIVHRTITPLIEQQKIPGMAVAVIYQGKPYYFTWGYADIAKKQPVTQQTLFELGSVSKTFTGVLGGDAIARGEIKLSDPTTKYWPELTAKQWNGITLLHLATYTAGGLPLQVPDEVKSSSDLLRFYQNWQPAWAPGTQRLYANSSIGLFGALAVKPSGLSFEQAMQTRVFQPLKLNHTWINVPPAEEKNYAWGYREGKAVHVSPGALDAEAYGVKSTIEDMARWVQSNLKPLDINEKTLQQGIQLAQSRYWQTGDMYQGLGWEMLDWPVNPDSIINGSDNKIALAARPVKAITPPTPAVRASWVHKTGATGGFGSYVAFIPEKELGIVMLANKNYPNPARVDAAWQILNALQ
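20 mM phosphate pH 7.0 + 0.01% (detergent screen) or 0.0001% Triton X-100; 5.3 nM AmpC reagent; cpd preinc 15 min RT; nitrocefin (800 uM stock) to start; A480 q20 s × 4 min; Activity was normalised to no-enzyme and no-compound control wells.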
AmpC no deterg: AmpC beta-lactamase inhibition without detergent. P00811. AmpC nitrocefin hydrolysis, absorbance 480 nm, 0.0001% Triton. Potency, µM (highest dose often 57.1 µM), hits mostly inhibitors. actives 0.52% (n = 330,000). AID 485341; also: nearly all actives have a fitted effect of over 20% in size
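AmpC (5.3 nM in the dispensed reagent) in 20 mM phosphate pH 7.0 with 0.01% (detergent screen) or 0.0001% Triton X-100 was preincubated with compounds for 15 min at room temperature. Nitrocefin was then added from an 800 uM solution, and hydrolysis was followed at 480 nm.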
Sm TGR inh: inhibitors of Schistosoma mansoni thioredoxin glutathione reductase; actives 3% (n = 360,000); Q962Y6; AID 485364; purified TGR, DTNB reduction, TNB absorbance 405 nm; Potency, µM (titrated, usually from 114 µM), hits mostly inhibitors; also: nearly all actives have a fitted effect of over 60% in size
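First, TGR (20 nM dispensed) and NADPH were mixed with compound. Second, a 15 min room-temperature incubation followed. Third, further NADPH and then DTNB were added to start the reaction. Finally, TNB absorbance was monitored kinetically.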
A number is an active result; - = inactive; ? = inconclusive; . = not tested or not shown; [ ] = dose if it differs, or a comment. The list is not random: actives were taken first. Their share in the collection is about 3.3%. Calls follow the shape of the dose curve; as a rule, active = well fitted curve in the direction sought with a large enough effect; inconclusive = small, poorly fitted or top-dose-only effect, or another doubt; inactive = no such curve, though single readings can be large; an effect the other way counts as inactive or inconclusive.

SMILES	AmpC inh detg	AmpC no deterg	Sm TGR inh
CCOC(=O)/C=C1\SCC(=O)N1CC(=O)NC(c1ccccc1)c1ccccc1	-	28µM	-
O=C(O)c1ccc(O)c2ncccc12	-	-	-
O=C(CN1CCN(c2ccccn2)CC1)Nc1ccc([N+](=O)[O-])cc1C(=O)Nc1ccccc1F	-	-	-
CC(=O)n1cc(N(C(=O)CCl)c2ccccc2)c2ccccc21	-	-	0.5µM
Cc1ccc(S(=O)(=O)C(CNC(=O)C(=O)NCc2ccccc2C)c2cccs2)cc1 (stereo not given)	-	.	?
CC(=O)c1ccc(NC(=O)CSc2nnc(-c3ccco3)c(-c3ccco3)n2)cc1	-	-	2.8µM
CCN1/C(=C/C=C/c2sc3ccccc3[n+]2CC)Sc2ccccc21	?	-	-
CC(=O)c1ccc(S(=O)(=O)NC2CC(=O)N(c3cccc(F)c3)C2)cc1 (stereo not given)	-	?	-
CCCCn1nc(C(=O)NCc2ccccc2CN2CCCC2)c2ccccc2c1=O	-	-	-
O=C1CC(N2CCN(c3ccccc3)CC2)C(=O)N1c1ccc(Cl)cc1 (stereo not given)	?	-	?
O=C1CCN(Cc2ccccc2)S(=O)(=O)c2ccccc21	-	-	20µM
CCCCC(=O)Nc1cnc(NC(=O)c2ccco2)cc1C	-	-	-
C#CCOc1c(/C=C\c2nc(O)c([N+](=O)[O-])c(=O)[nH]2)cc(Br)cc1OC	-	-	35µM
Cc1cccc(S(=O)(=O)c2c(N)n(Cc3ccco3)c3nc4ccccc4nc23)c1	-	-	18µM
Cc1ccc(-n2c(C)cc(/C=C3/C(=O)NC(=O)N(C)C3=O)c2C)cc1	-	-	-
CCOc1ccccc1-n1nnnc1SCC(=O)NC(=O)Cc1ccccc1	-	-	20µM
O=C(Nc1ccccc1O)c1ccc(NS(=O)(=O)c2cccc3cccnc23)cc1	-	16µM	-
Cc1cccc(CSc2ncc(Cl)c(C(=O)Nc3sc4c(c3C(N)=O)CCCC4)n2)c1	-	.	-
O=C1C2C3C=CC(CC3)C2C(=O)N1c1ccc(F)cc1 (stereo not given)	?	-	-
Cc1ccc(C)c(OCc2cc(C(=O)N3CCN(C(=O)c4ccco4)CC3)no2)c1	-	-	-
Cc1nn(CCCC(=O)NCCCN2CCN(C)CC2)c(=O)c2c1sc1ccccc12	-	-	-
CCOC(=O)C1CCN(C(c2ccc(C)cc2)c2c(O)cc(C)n(CCOC)c2=O)CC1 (stereo not given)	-	.	7.9µM
Cc1ccnc(NS(=O)(=O)c2ccc(NC(=O)c3ccc(S(=O)(=O)N4CCCC4)cc3)cc2)n1	-	-	-
CCN(CC)S(=O)(=O)c1ccc(C)c(NC(=O)CN2CCN(C)CC2)c1	-	-	-
COc1cc(/C=C2\SC(=Nc3ccccc3)N(CCc3c[nH]c4ccccc34)C2=O)ccc1OC(C)C(=O)O (stereo not given)	?	-	-
SMILES	AmpC inh detg	AmpC no deterg	Sm TGR inh
Cc1ccc(C(=O)N2CCN3C(=O)c4ccccc4C23c2ccc(Cl)cc2)cc1 (stereo not given)	-	-	-
CC(OC(=O)/C=C/c1ccco1)C(=O)NC1CCCCC1C (stereo not given)	?	-	44.7µM
CC(=O)c1cccc(NC(=O)CCS(=O)(=O)c2ccc3c(c2)n(C)c(=O)c(=O)n3C)c1	-	.	?
CCN(C(=O)CN(C)S(=O)(=O)c1ccc2c(c1)c(=O)n(C)c(=O)n2C)c1ccc(OC)cc1	-	.	-
O=C1NC(=S)N(c2ccc(F)cc2)C(=O)/C1=C/c1ccco1	50µM	18µM	32µM
COc1cccc(NC(=O)C2C3C=CC(O3)C2C(=O)O)c1 (stereo not given)	?	-	35µM
O=C1COc2ccc(C(=O)NC3CC3)cc2N1	-	-	-
COc1ccc(CC(=O)n2[nH]c(=O)ccc2=O)cc1OC	?	-	0.56µM
O=C(Cn1nc(Cc2cccnc2)c2ccccc2c1=O)Nc1ccc2c(c1)OCO2	-	10µM	-
CCc1ccc(NC(=O)C2CCN(S(=O)(=O)c3ccc4[nH]c5c(c4c3)CCCCC5)CC2)cc1	-	.	-
CCc1ccc(NC(=O)N2CCN(Cc3nc4ccc(C)cc4o3)CC2)cc1	-	.	-
CCN(CC)S(=O)(=O)c1ccc(NC(=O)c2nn(C)c3c2CSc2ccccc2-3)cc1	-	.	-
CCCCNC(=O)C1C2C=CC3(CN(Cc4ccccc4Cl)C(=O)C13)O2 (stereo not given)	-	-	-
N#Cc1nc(COc2ccccc2Cl)oc1NCCc1ccccc1	-	.	-
CCOc1ccc(OCC)c(NC(=O)C2CCN(S(=O)(=O)c3cn(C)cn3)CC2)c1	-	.	-
CC(=O)c1ccc(N2CCN(C(=O)CCS(=O)(=O)c3ccc4c(c3)NC(=O)CS4)CC2)cc1	-	-	-
CCCCn1c(N)c(N(CCC(C)C)C(=O)COC(=O)c2cccnc2Cl)c(=O)[nH]c1=O	?	-	-
Cc1ccc(OCCSc2nc3ccccc3n2CC(=O)N2CCCCC2)c(C)c1	-	.	-
CC(=O)Nc1ccc(Cl)c(C(N)=O)c1	-	-	-
CC(=O)c1ccc(NC(=O)CCS(=O)(=O)c2ccc3c(c2)n(C)c(=O)c(=O)n3C)cc1	-	-	39.8µM
O=C(NC1CCN(CC(=O)N(c2ccccc2)c2ccccc2)CC1)c1ccc([N+](=O)[O-])cc1	-	-	-
CCc1cccc(NC(=O)CCN2C(=O)c3ccccc3Sc3ncccc32)c1	-	.	45µM
O=C(CCl)NCc1cc(-c2ccc(Cl)cc2)no1	-	-	32µM
O=C(NCc1ccccc1Cl)c1ccc(NC(=O)N2CCSc3ccccc32)cc1	-	.	-
CCOc1ccc(CC2c3cc(OCC)c(OCC)cc3CCN2C(=O)CN2CCN(C)CC2)cc1OCC (stereo not given)	-	-	-
SMILES	AmpC inh detg	AmpC no deterg	Sm TGR inh
O=C(/C=C/c1ccco1)Nc1ccccc1N1CCOCC1	?	-	20µM
COc1cc(NC(=O)c2cc3ccccc3cc2O)c(OC)cc1Cl	-	3.5µM	-
CC1CC(C)CN(C(=O)COC(=O)c2ccc(S(=O)(=O)N(C)c3ccccc3)cc2)C1 (stereo not given)	.	-	.
COc1ccc(NC(=O)Nc2ccc3c(c2)CCC3)cc1	-	-	-
CCNC(=O)C12CCC(C)(C(=O)O1)C2(C)C (stereo not given)	-	-	-
Cc1cc(C(=O)NCC(c2cccs2)N2CCOCC2)ccc1[N+](=O)[O-] (stereo not given)	-	-	-
Cc1ccc(S(=O)(=O)N2CCN(C(=O)CN3CCCSc4ccccc43)CC2)cc1	-	-	-
C=C1CCC2[C@](C)(CO)[C@H](O)CC[C@@]2(C)[C@@H]1/C=C/C1=CCOC1=O (stereo not given in full)	-	-	?
O=C(Nc1ccc2c(c1)nc1n2CCOC1)c1ccco1	-	-	-
CCN(CC)c1nc(-c2ccc(C(=O)NN)cc2)nc(-c2ccc(C(=O)NN)cc2)n1	-	-	-
O=C(O)CCc1ccc(-c2ccc(Br)cc2)o1	-	-	7.9µM
Cc1cccn2c(=O)c(C=O)c(Cl)nc12	-	-	6.31µM
CN1CCN(C(=O)c2cc3cc(F)ccc3[nH]2)CC1	-	-	-
CC(C)N(Cc1ccccc1)c1ncnc2c1nnn2C	-	.	-
CCOC(=O)c1c(C)[nH]c(=S)c(C#N)c1-c1ccc(Cl)cc1	-	28µM	-
